Experimental data published in PubChem BioAssay (NCI).
Compounds without any hit were thinned out: in the full panel of roughly 83,000, 20% have a hit.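 How to read the values: 0–100, growth inhibition (40 = 60% inhibited); 0, no net growth; -100 to 0, cell death (-40 = 40% of starting cells died; -100 = all dead).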 Calls of active or inactive are those of the source. How the source made its calls: active means growth percent below 10; inactive means the rest.

Columns and labels:
Assay in all cases: NCI-60 one-dose screen, 48 h (100 = growth as untreated, 0 = no growth, -100 = all killed)
[1] = test system: HCT-15 colon; conditions: 10 µM unless noted
[2] = test system: HT29 colon; conditions: 10 µM unless noted
[3] = test system: SNB-75 CNS; conditions: 10 µM unless noted
[4] = test system: U251 CNS; conditions: 10 µM unless noted
[5] = test system: PC-3 prostate; conditions: 10 µM unless noted
[6] = test system: SK-MEL-5 melanoma; conditions: 10 µM unless noted
[7] = test system: UACC-62 melanoma; conditions: 10 µM unless noted
[8] = test system: LOX IMVI melanoma; conditions: 10 µM
[9] = test system: SK-MEL-28 melanoma; conditions: 10 µM unless noted
[10] = test system: SK-MEL-2 melanoma; conditions: 10 µM unless noted
[11] = test system: EKVX NSCLC; conditions: 10 µM unless noted
[12] = test system: SN12C renal; conditions: 10 µM unless noted
[13] = test system: UO-31 renal; conditions: 10 µM unless noted
[14] = test system: TK-10 renal; conditions: 10 µM unless noted
[15] = test system: ACHN renal; conditions: 10 µM unless noted
[16] = test system: CAKI-1 renal; conditions: 10 µM unless noted
[17] = test system: A498 renal; conditions: 10 µM unless noted
[18] = test system: CCRF-CEM leukemia; conditions: 10 µM unless noted
[19] = test system: MOLT-4 leukemia; conditions: 10 µM unless noted
[20] = test system: SNB-19 CNS; conditions: 10 µM unless noted

Measured: growth

O=C1/C(=C/c2ccccc2)CCC/C1=C\c1ccccc1
inactive: [1] 81.5% | [2] 30.5% | [3] 95.9% | [4] 66.2% | [5] 88.9% | [6] 86.7% | [7] 82.6% | [8] 28.8% | [9] 98.5% | [10] 99.7% | [11] 96.1% | [12] 93.2% | [13] 88.1% | [14] 104% | [15] 95.6% | [16] 84.3% | [17] 84.6% | [18] 76.3% | [19] 73%

CCCCCCCCCCCCNCCCc1ccccc1
inactive: [1] 23.9% | [3] 64.7% | [20] 92.2% | [5] 78.9% | [7] 57.2% | [9] 73.4% | [12] 62.9% | [13] 60.8% | [14] 104% | [15] 78.1% | [16] 93% | [17] 76.5% | [18] 48.9% | [19] 54.8%
active: [2] 7.89%

CCc1oc2ccccc2c1C(=O)c1cc(Br)c(O)c(Br)c1
inactive: [1] 62.5% | [2] 89.3% | [3] 53.7% | [20] 78.4% | [5] 65.5% | [6] 46.1% | [7] 38.9% | [8] 62.3% | [9] 63.9% | [10] 59.6% | [11] 73.6% | [13] 84.3% | [14] 125% | [16] 63.6% | [17] 67.2% | [18] 41.8% | [19] 83.9%

CCC[CH2][Sn]1([CH2]CCC)[O]C2C(CO)OC(n3ccc(N)nc3=O)C2[O]1 (stereo unspecified)
inactive: [20] 28.4%
active: [1] -59.3% | [2] -69.8% | [3] -21.2% | [5] -11.3% | [6] -72.1% | [7] -89% | [8] -57% | [9] -90.3% | [10] -91.9% | [12] -52.6% | [13] -78.2% | [14] -98.2% | [15] -83.9% | [16] -82.7% | [17] -94.5% | [18] -30.7% | [19] -26.6%

N#CC(I)CS(=O)(=O)c1ccccc1 (stereo unspecified)
active: [18] 3.27%
inactive: [1] 64.2% | [2] 50.9% | [3] 95.5% | [20] 94.8% | [8] 70.8% | [9] 97% | [10] 91.6% | [11] 103% | [13] 77.2% | [14] 89.7% | [15] 36.7% | [16] 55.4% | [17] 121% | [19] 88.9%

CC[n+]1ccc(Nc2ccc(NC(=O)c3ccc(Nc4cc[n+](CC)c5ccc([N+](=O)[O-])cc45)cc3)cc2)cc1
inactive: [1] 96.2% | [2] 57.1% | [3] 98.4% | [4] 62.5% | [5] 54.2% | [6] 65.7% | [7] 79.4% | [8] 85.7% | [9] 90.3% | [10] 111% | [12] 86% | [14] 152% | [15] 96.9% | [16] 94.2% | [17] 103% | [18] 89.1% | [19] 93.3%

C=C(C(N)=O)C(N)C(=O)O (stereo unspecified)
inactive: [1] 109% | [2] 100% | [3] 108% | [20] 111% | [5] 103% | [7] 114% | [9] 106% | [12] 108% | [13] 97.6% | [14] 109% | [16] 116% | [17] 113%

N#CC1c2ccccc2C=CN1C(=O)CCCl (stereo unspecified)
active: [15] -6.33% | [18] 8.12%
inactive: [1] 84.9% | [2] 78.3% | [3] 75.9% | [20] 107% | [5] 104% | [6] 101% | [7] 106% | [8] 32.6% | [9] 105% | [10] 94.1% | [13] 60.6% | [14] 14.9% | [17] 132% | [19] 81.3%

COc1cc(NCc2ccc3nc(N)nc(N)c3c2C)cc(OC)c1OC (tested in a mixture with another compound)
inactive: [1] 26.1% | [2] 20% | [3] 33.1% | [20] 31.8% | [5] 23.4% | [8] 16.3% | [10] 61.8% | [12] 44.7% | [13] 34.9% | [14] 31.1% | [15] 23.8% | [16] 25.4% | [17] 32.9% | [18] 19.9% | [19] 20.6%

CCN(CC)CCNC(Cc1ccccc1)c1ccc(OCc2ccccc2)cc1 (stereo unspecified)
inactive: [1] 30.4% | [2] 15.4% | [3] 71.4% | [20] 89.3% | [5] 56.8% | [6] 72.8% | [8] 58.6% | [9] 62.5% | [10] 97% | [12] 73.2% | [13] 41% | [15] 61.4% | [16] 85.2% | [17] 49.8% | [18] 51.4% | [19] 57.4%
active: [7] -50.8%

O=C(c1ccc(O)c(Br)c1)c1ccc(O)c(Br)c1
inactive: [1] 104% | [2] 114% | [3] 94.9% | [4] 109% | [5] 101% | [6] 99.4% | [7] 97.1% | [8] 108% | [9] 110% | [10] 105% | [11] 112% | [12] 94.4% | [13] 98.5% | [14] 99.4% | [15] 102% | [16] 119% | [17] 93.9% | [18] 109%

O=[N+]([O-])c1ccc(N2CCN(Cc3ccccc3)CC2)c2c1no[n+]2[O-]
inactive: [3] 68.4% | [20] 37.3% | [6] 38.1% | [9] 77% | [10] 64.8% | [16] 15.3% | [17] 47.6%
active: [1] -52.8% | [2] -70.4% | [5] -31.4% | [8] -36.3% | [13] -78.1% | [15] -91.6% | [18] -31.6% | [19] -29.8%

O=C1C=C(Cl)C(=O)c2ccccc21
inactive: [1] 98.9% | [2] 119% | [3] 71.4% | [20] 97.4% | [5] 81.7% | [7] 98.2% | [9] 116% | [12] 101% | [13] 60.8% | [14] 152% | [15] 38% | [16] 90.6% | [17] 118% | [18] 53.3% | [19] 37.4%

CCNc1nnnn1CC
inactive: [1] 99.7% | [2] 109% | [3] 90.4% | [4] 106% | [5] 97.3% | [6] 101% | [7] 106% | [8] 98.7% | [9] 113% | [10] 122% | [12] 93% | [13] 108% | [14] 106% | [15] 110% | [16] 99.4% | [17] 83.8% | [18] 103% | [19] 116%

CCOC(=O)c1cc(CC)sc1NC(=O)CC(C)=O
inactive: [1] 19.9% | [2] 47.8% | [3] 44.8% | [20] 29.8% | [5] 36.2% | [7] 60.4% | [9] 96.7% | [10] 61.5% | [11] 51% | [13] 40.8% | [14] 70.9% | [15] 39.9% | [16] 53.1% | [17] 98.7% | [18] 35.5% | [19] 14.4%

O=C(CCl)N(c1ccccc1)c1ccccc1
active: [8] -36%
inactive: [1] 105% | [2] 114% | [3] 105% | [4] 98.1% | [5] 91.4% | [6] 99.8% | [7] 95.6% | [9] 110% | [10] 97.7% | [12] 99.6% | [13] 86.7% | [15] 109% | [16] 105% | [17] 105% | [18] 92.7% | [19] 102%

CC1=CC(=NC(=O)CBr)C=C/C1=N\S(=O)(=O)c1ccccc1
active: [8] 9.2%
inactive: [1] 36.6% | [2] 39.9% | [3] 67.6% | [20] 98.2% | [5] 77.5% | [6] 57.1% | [7] 66.7% | [9] 73.1% | [13] 73.1% | [14] 79.2% | [15] 46.9% | [17] 97.2% | [18] 12.2% | [19] 43.7%

CCOC(=O)C1=C(C(=O)c2ccccc2)C(c2cccc([N+](=O)[O-])c2)C(C(=O)c2ccccc2)=C(C(=O)OCC)N1
inactive: [1] 66.4% | [2] 94.3% | [3] 88.4% | [4] 79.9% | [5] 86% | [6] 95.9% | [7] 70.2% | [9] 95.6% | [10] 105% | [11] 87.9% | [12] 93.7% | [14] 112% | [15] 88.4% | [16] 79.6% | [17] 104% | [18] 65% | [19] 52.2%
active: [8] -57.6%

COc1ccc(/C=C2/C(=O)ON=C2C)cc1
inactive: [1] 112% | [2] 99.2% | [3] 106% | [20] 106% | [5] 97.6% | [6] 103% | [7] 90.3% | [8] 99.4% | [9] 106% | [10] 96% | [12] 95.6% | [13] 99% | [14] 96.5% | [15] 118% | [16] 102% | [17] 100% | [18] 105% | [19] 107%
